# Reference: paper PMC12864922, “TDP-43 directly inhibits mRNA accumulation in neurites through modulation of mRNA stability”
# Over roughly 9,900 sequences, “r (bound/input frequency ratio)” has its median near 0.7; the highest 2% begin near 6.5. The sample as a whole holds a higher share of the highest values than the screen did.
# B1: ENSMUSG00000031028.526|Tub (ssRNA)
# RNA: GGGAGUUCUACAGUCCGACGAUCGCUUCGAUAUCCGCAUGCUACUUUCUCUUUUAUGGAAAUGGCAGGUCUAUUUGCCUCAAACGUUAUGUAGAAGUAGUUCUAAGUUUAACAAGCAAUAGAGAUGACUGCUUAGCUAGGAUCUGCAGGGAGCUCUGCUCUGCAAGCACAACACCUGUCUCAUAGAUGGACAGCCUGGUUUCCCUUCUCAGCAGUCCUGGCCUCCCCUUCUCUGUAUUCCUUGCCCCAGCUACGAUAUCCUCAUGGGAUUUCAGGAUGCCAGGUGCCAUCAAAGCAUGCUUUUCUCUUGCGGUCGCACUAGUGUGGAAUUCUCGGGUGUCAAGG
# B2: ENSMUSG00000061578.913|Ksr2|118:122 (ssRNA)
# RNA: GGGAGUUCUACAGUCCGACGAUCGCUUCGAUAUCCGCAUGCUACAGAGACAGAUUUCCCAGAAUCCCUGGGCCACUUCUCAAUUCUACCCAUGACAGACAUGUCCCAUCCAUGAGCCCAGAUAGUCAAAGACUUCAGCACAAGGGUGUUUAGAGUAGGCACACACGAAGUAUCAAUAAGGUUAUUGAGAUGAGGAUUUAGAAAGAUCCAUGUAUAAAAGGUCUAGAAGGAUGAAGAUCUAAAACAAGAAGACUGCAUGUUAACGCUCCUGCCACUGUUGCCCCUUCCUUUACCCUUGGCAGACCUCUUGCGGUCGCACUAGUGUGGAAUUCUCGGGUGUCAAGG
# B3: ENSMUSG00000061578.39|Ksr2 (ssRNA)
# RNA: GGGAGUUCUACAGUCCGACGAUCGCUUCGAUAUCCGCAUGCUAAGGGUCCCAUGUGUGGUGUGAAGGAGCCACAGACUGAGCACACCACCUCGGACUGUGGAGACCAAGACACAUGCCCAGUGGGCAGACUCAGACUCACACGCUGGACCAGUGUGUGCGCAUGUGUCUACACAUGGACAGGGCCAACUGCUAUCCUUCUGCCUGGACGAGCCAGCUGUGGAGUGUCCCAGCUGUGCUAUCCUGGAACACAGAACCAGGAUGGAACCAGAAACAAUACACCUGCUCCGUUGUCAAGGCUUCUACUCUUGCGGUCGCACUAGUGUGGAAUUCUCGGGUGUCAAGG
# B4: ENSMUSG00000042529.380|Kcnj12 (ssRNA)
# RNA: GGGAGUUCUACAGUCCGACGAUCGCUUCGAUAUCCGCAUGCUAUUUAAAUUUGGGUAAGGUGGGUUUCAUGCUCACCAACCUGAACUGGUCAGGCUGGAUGCUGGCCACAGACAUGAUCAGUCCGACUUGAGUCCCUGCCCUGCCCUGGUUAUGCAGGCUGUACGACGCAGUGUGCAUCAGUCUGAGGAGUCUGGUGGUAAGUAAGCCUCUGCAGCAGACCCUGUCGGAGGCCAUGGGGGCGUGUGUGUGUGUGUGUGUGUGUGUGUGUGUGUGUGUGUGUGUGUGUGUGUGUGAACAUGUGUCUCUUGCGGUCGCACUAGUGUGGAAUUCUCGGGUGUCAAGG
# B5: ENSMUSG00000061578.23|Ksr2 (ssRNA)
# RNA: GGGAGUUCUACAGUCCGACGAUCGCUUCGAUAUCCGCAUGCUAGUGAUGACGUCACAGAGGCUGUCCACACCUUCGACUUGUACCCCGUUACUCAGGCACGAUCAGGGACCACUCAACUAGGACCAAACUGGGCCAGAGAGGGUCCCAUGUGUGGUGUGAAGGAGCCACAGACUGAGCACACCACCUCGGACUGUGGAGACCAAGACACAUGCCCAGUGGGCAGACUCAGACUCACACGCUGGACCAGUGUGUGCGCAUGUGUCUACACAUGGACAGGGCCAACUGCUAUCCUUCUGCCUGGACUCUUGCGGUCGCACUAGUGUGGAAUUCUCGGGUGUCAAGG
# B6: ENSMUSG00000042529.385|Kcnj12 (ssRNA)
# RNA: GGGAGUUCUACAGUCCGACGAUCGCUUCGAUAUCCGCAUGCUACACCAACCUGAACUGGUCAGGCUGGAUGCUGGCCACAGACAUGAUCAGUCCGACUUGAGUCCCUGCCCUGCCCUGGUUAUGCAGGCUGUACGACGCAGUGUGCAUCAGUCUGAGGAGUCUGGUGGUAAGUAAGCCUCUGCAGCAGACCCUGUCGGAGGCCAUGGGGGCGUGUGUGUGUGUGUGUGUGUGUGUGUGUGUGUGUGUGUGUGUGUGUGUGUGUGAACAUGUGUGAGGGUGUGGAGGUCCCAGGGUGUGUGUAUCUCUUGCGGUCGCACUAGUGUGGAAUUCUCGGGUGUCAAGG
# B7: ENSMUSG00000042529.384|Kcnj12 (ssRNA)
# RNA: GGGAGUUCUACAGUCCGACGAUCGCUUCGAUAUCCGCAUGCUACAUGCUCACCAACCUGAACUGGUCAGGCUGGAUGCUGGCCACAGACAUGAUCAGUCCGACUUGAGUCCCUGCCCUGCCCUGGUUAUGCAGGCUGUACGACGCAGUGUGCAUCAGUCUGAGGAGUCUGGUGGUAAGUAAGCCUCUGCAGCAGACCCUGUCGGAGGCCAUGGGGGCGUGUGUGUGUGUGUGUGUGUGUGUGUGUGUGUGUGUGUGUGUGUGUGUGUGUGAACAUGUGUGAGGGUGUGGAGGUCCCAGGGUGUCUCUUGCGGUCGCACUAGUGUGGAAUUCUCGGGUGUCAAGG
# B8: ENSMUSG00000042529.383|Kcnj12 (ssRNA)
# RNA: GGGAGUUCUACAGUCCGACGAUCGCUUCGAUAUCCGCAUGCUAGGGUUUCAUGCUCACCAACCUGAACUGGUCAGGCUGGAUGCUGGCCACAGACAUGAUCAGUCCGACUUGAGUCCCUGCCCUGCCCUGGUUAUGCAGGCUGUACGACGCAGUGUGCAUCAGUCUGAGGAGUCUGGUGGUAAGUAAGCCUCUGCAGCAGACCCUGUCGGAGGCCAUGGGGGCGUGUGUGUGUGUGUGUGUGUGUGUGUGUGUGUGUGUGUGUGUGUGUGUGUGUGAACAUGUGUGAGGGUGUGGAGGUCCCACUCUUGCGGUCGCACUAGUGUGGAAUUCUCGGGUGUCAAGG
# B9: ENSMUSG00000042529.382|Kcnj12 (ssRNA)
# RNA: GGGAGUUCUACAGUCCGACGAUCGCUUCGAUAUCCGCAUGCUAUAAGGUGGGUUUCAUGCUCACCAACCUGAACUGGUCAGGCUGGAUGCUGGCCACAGACAUGAUCAGUCCGACUUGAGUCCCUGCCCUGCCCUGGUUAUGCAGGCUGUACGACGCAGUGUGCAUCAGUCUGAGGAGUCUGGUGGUAAGUAAGCCUCUGCAGCAGACCCUGUCGGAGGCCAUGGGGGCGUGUGUGUGUGUGUGUGUGUGUGUGUGUGUGUGUGUGUGUGUGUGUGUGUGUGAACAUGUGUGAGGGUGUGGAGCUCUUGCGGUCGCACUAGUGUGGAAUUCUCGGGUGUCAAGG
# B10: ENSMUSG00000061578.1090|Ksr2 (ssRNA)
# RNA: GGGAGUUCUACAGUCCGACGAUCGCUUCGAUAUCCGCAUGCUAAGCAGCCAACCAUGAAAAUAGAGGUUUGUAAUGUACAGAAGGCUGGGGGAGCUUUCAGGGGUGUGGCCAGUUAUGUACAGAUGUGAAGCUGAGGUCUGAAGGAAAUGGAGGAAGUAGGAAGAUCAGACUGGUUGAAUUAGAAGUCUGUCACUCUAGGUGCUAAGUGACCUUGGACCCAGUCAGUUCUUGGAUUUCUGUUGUAGCCCAGGCUAGCCUCGAACCCUUGAUCCUCCUGUUCCUGGUAGAGAAACAGCCACUAACUCUUGCGGUCGCACUAGUGUGGAAUUCUCGGGUGUCAAGG
# B11: ENSMUSG00000043670.121|Diras1 (ssRNA)
# RNA: GGGAGUUCUACAGUCCGACGAUCGCUUCGAUAUCCGCAUGCUAUGUCUGCACACCAGGGUGGAUGGGCCCGAGGGCUGGGCCUCAGGCACCAGGCAAUAAACACAGGGCCUGCAGCAAUGCCCUGGCCACCCCGAGUACCACCUCUGGAAUAGCAGACGCCCACAGCACAAGCCCAGGACUGUCCCUUCAGGGGAGGCACACUGGAACCCUGAACUUGGAGUGUGGAGUGGCUGCCUGGACACUGCCCACCUGGACACCAGCCUUCUGCUGAGAUAGAGACCUUGGCACAGUGGCACCUCGACCUCUUGCGGUCGCACUAGUGUGGAAUUCUCGGGUGUCAAGG
# B12: ENSMUSG00000043670.183|Diras1|29:33;126:130;160:164;174:183;189:196;229:233 (ssRNA)
# RNA: GGGAGUUCUACAGUCCGACGAUCGCUUCGAUAUCCGCAUGCUAGACAGAAUCUGAGCCUCUUUGCUGGUCAACACAACUCUGGAGACUGUCCCCCAUGUCUGCCCUGAGUUACGGAGCCCCUGUGGUAUCUGCGAGACUGUCCAGGAGACUUGAGUGGCUCCUGGGCCACACACCCACCCAGAUGAGGGUGACUUAGAAUUCACACAUUAUGUGCCACACACACACGAUGGCACACACACUGUCUUGGGAUGGGGUGUUCUUGCACCACUUACACAUCUUAGUGAGACCACAGUGUAAGUGGCCUCUUGCGGUCGCACUAGUGUGGAAUUCUCGGGUGUCAAGG
# B13: ENSMUSG00000042529.381|Kcnj12 (ssRNA)
# RNA: GGGAGUUCUACAGUCCGACGAUCGCUUCGAUAUCCGCAUGCUAUUUGGGUAAGGUGGGUUUCAUGCUCACCAACCUGAACUGGUCAGGCUGGAUGCUGGCCACAGACAUGAUCAGUCCGACUUGAGUCCCUGCCCUGCCCUGGUUAUGCAGGCUGUACGACGCAGUGUGCAUCAGUCUGAGGAGUCUGGUGGUAAGUAAGCCUCUGCAGCAGACCCUGUCGGAGGCCAUGGGGGCGUGUGUGUGUGUGUGUGUGUGUGUGUGUGUGUGUGUGUGUGUGUGUGUGUGUGAACAUGUGUGAGGGUCUCUUGCGGUCGCACUAGUGUGGAAUUCUCGGGUGUCAAGG
# B14: ENSMUSG00000031028.210|Tub (ssRNA)
# RNA: GGGAGUUCUACAGUCCGACGAUCGCUUCGAUAUCCGCAUGCUAAAUGUAUAAGGUUGGAAACCUUUCAGUAGGGAAUCAGGCAGUUCCCUGUUGAAAGUUGUCUGAGUUUUUGCACACCAUUCUGAUCUGAUGUGGCCUGUGCCUGGCUCCUCUAUGAGGACUUCGAGCUGUGCACAGACCUUAGCAGGACCACUGCACACUUUGUGUCUGUGUGACAGGCAGCCCAAGGGUUCUGGGGCUGGGCUUGGACACGCCCUCCAUUGGGAUGGCACCACUCAUCUGGUGGGCUUGGGAACUCCAAGCUCUUGCGGUCGCACUAGUGUGGAAUUCUCGGGUGUCAAGG
# Molecular target: TDP-43 (Homo sapiens, UniProt Q13148 1-414)
# Assay: RNA Bind-n-Seq with designed 260-mer pool; 25 mM Tris-HCl, 150 mM KCl, 3 mM MgCl2, BSA (printed 500 mg/mL), 20 units/mL SUPERase IN; pH not stated; 500 nM RNA pool, 1 h, 4 C; TDP-43 5, 50, 500 nM; high values mean tight binding
# Conditions: protein: recombinant; tags: SBP (GST cleaved off with PreScission; pGEX-GST-SBP)
# In short: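 Duplicate measurements used two independent batches of recombinant SBP-tagged TDP-43, which was captured on streptavidin beads at 5, 50 or 500 nM. The beads were incubated with 500 nM of an in vitro-transcribed 260-nt 3′ UTR oligo pool for 1 h at 4 °C in 25 mM Tris-HCl, 150 mM KCl, 3 mM MgCl2, BSA and SUPERase IN. After washing, biotin elution, reverse transcription, PCR amplification and sequencing, binding was expressed as R: each oligo's normalized read abundance in the bound sample over its abundance in input.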
# Sequence of TDP-43 (Q13148 whole entry): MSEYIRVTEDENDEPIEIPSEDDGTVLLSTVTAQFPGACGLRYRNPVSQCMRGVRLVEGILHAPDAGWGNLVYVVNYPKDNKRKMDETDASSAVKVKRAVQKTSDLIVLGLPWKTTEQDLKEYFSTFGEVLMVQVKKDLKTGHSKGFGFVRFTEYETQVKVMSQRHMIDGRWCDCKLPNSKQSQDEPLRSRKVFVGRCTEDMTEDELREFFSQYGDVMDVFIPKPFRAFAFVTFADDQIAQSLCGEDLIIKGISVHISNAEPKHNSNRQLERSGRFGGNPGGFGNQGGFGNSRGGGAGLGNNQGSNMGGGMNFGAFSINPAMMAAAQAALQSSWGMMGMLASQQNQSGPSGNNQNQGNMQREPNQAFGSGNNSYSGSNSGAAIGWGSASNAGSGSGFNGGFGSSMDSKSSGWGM
row,Binder,binding signal
1,B1,0.219 R (bound/input frequency ratio)
2,B2,0.457 R (bound/input frequency ratio)
3,B3,0.764 R (bound/input frequency ratio)
4,B4,7.35 R (bound/input frequency ratio)
5,B5,0.299 R (bound/input frequency ratio)
6,B6,7.81 R (bound/input frequency ratio)
7,B7,7.66 R (bound/input frequency ratio)
8,B8,8.12 R (bound/input frequency ratio)
9,B9,6.14 R (bound/input frequency ratio)
10,B10,1.34 R (bound/input frequency ratio)
11,B11,0.914 R (bound/input frequency ratio)
12,B12,0.711 R (bound/input frequency ratio)
13,B13,6.18 R (bound/input frequency ratio)
14,B14,2.94 R (bound/input frequency ratio)
